RVFV N-RNA FP: RVFV nucleocapsid-RNA interaction inhibition. P21700. RVFV N-RNA binding, fluorescence polarization; hits give low values. % bound, % (concentration not given with the values). 0.1% of 20,000 active; in the data active = % bound below about 75%
Target sequence (P21700 whole entry, looked up): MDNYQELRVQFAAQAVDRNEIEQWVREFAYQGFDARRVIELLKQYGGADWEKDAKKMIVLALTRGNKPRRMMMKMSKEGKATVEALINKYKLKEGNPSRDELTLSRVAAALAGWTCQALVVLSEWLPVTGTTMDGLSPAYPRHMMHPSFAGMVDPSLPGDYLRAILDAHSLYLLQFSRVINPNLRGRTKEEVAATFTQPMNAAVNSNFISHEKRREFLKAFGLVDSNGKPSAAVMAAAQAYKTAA
An asterisk follows results filed as active; ! = repeats disagree. The entries come from a sample that favours hits as a whole.

SMILES | RVFV N-RNA FP
Cc1ccc(NC(=S)NC(=O)CC(C)C)cc1 | 99
O=C(COc1ccccc1)Oc1ccccc1 | 95
CC1=C(C(N)=O)C(/C=C/c2ccccc2)n2ncnc2N1 (stereo not drawn) | 29*
CC(c1ccccc1)n1cnc2c(cnn2-c2ccc(F)cc2)c1=O (stereo not drawn) | 93
CN(C)c1ccc(/C=C/CN2CCSCC2)cc1 | 111
NC(CO)C(=O)NNCc1ccc(O)c(O)c1O (stereo not drawn) | 85
C=CCNC(=O)C(C)Oc1ccccc1 (stereo not drawn) | 104
Cn1nnc(-c2ccc(C(=O)O)cc2)n1 | 98
CC(CN(C)C)CN1c2ccccc2CCc2ccccc21 (stereo not drawn) | 94
C=CCn1c(CNC(=O)c2ccccc2)nnc1SCC(=O)N1CCN(c2ccccc2)CC1 | 88
FC(F)(F)c1cc(C(F)(F)F)n2[nH]c(=S)nc2n1 | 86
CCOC(=O)N1CCN(C(=O)CCc2ccc(S(=O)(=O)NC3CCCCC3)cc2)CC1 | 94
O/N=C1\c2ccccc2-c2c(F)c(F)c(F)c(F)c21 | 92
O=C(NCc1cccnc1)c1csc2ccccc12 | 95
Cc1ccc(N2C(=O)c3cccc4c(N5CCN(C)CC5)ccc(c34)C2=O)c2cccnc12 | 55*
O=c1[nH]c(CSC2CCCCC2)nc2ccccc12 | 85
C/C=N/N=C1/NC(=O)C(CC(=O)Nc2cccc(C)c2C)S1 (stereo not drawn) | 101
CC(C)(C)c1nocc1C(=O)O/N=C(\N)c1ccccn1 | 85
CNc1ccc2cccc(O)c2n1 | 99
COc1ccccc1NCC(C)(C)CC=C(C)C | 93
Cc1nc(/N=C(\NC(=O)c2ccccc2)Nc2ccccc2)[nH]c(=O)c1C | 108
NC(=O)C1CCN(C(=O)c2ccccc2)CC1 | 99
CCN1CCC(N(C)CCc2ccccc2)CC1 | 110
Cc1noc(C)c1-c1nnc(-c2cccc(C(F)(F)F)c2)o1 | 101
CCc1c(C)nc(SCC(=O)N(CC)CC)c(C#N)c1C | 100
SMILES | RVFV N-RNA FP
CC(C)(C)C(=O)Nc1nnc(SCC(N)=O)s1 | 111
O=C(CNCc1ccco1)Nc1ncc(Cc2ccc(Cl)cc2)s1 | 101
Cn1c(=NC(=O)C2CC2)sc2ccc3ccccc3c21 | 97
CCc1ccc(/C=C2\SC(=O)N(CC(=O)N3CCOCC3)C2=O)cc1 | 100
CCOC(=O)c1cnc2nc(C(F)(F)F)nn2c1N | 98
O=C(N/N=C/c1ccccc1O)c1ccc(N2Cc3ccccc3C2)cc1 | 96
Cc1coc(NC(=O)CSc2nc(-c3ccc4c(c3)OCO4)cc(C(F)(F)F)c2C#N)n1 | 111
C[C@H](N)CN1CCc2ccc(Br)cc21 | 72*
CC1CCCCN1C(=O)Cc1ccc(Br)cc1 (stereo not drawn) | 96
CNc1ccnc(C(=O)O)c1 | 97
COC(=O)C1=C(NC(=O)COc2ccc(Cl)cc2)CCS1 | 99
N#CCc1ccc(NC(=O)CSCc2ccccc2)cc1 | 93
COc1cccc(-c2noc(-c3ccccc3C)n2)c1 | 96
O=C(O)CSc1nnc2n1-c1ccc(Cl)cc1NN2 | 56*
Cc1cc(C(=O)Nc2cccnc2)nn1C(C)(C)C | 98
Cn1cc(NC(=O)N2CCCCC2CCO)c2ccccc21 (stereo not drawn) | 95
O=C(NCC(c1cccs1)N1CCc2ccccc2C1)C1CC1 (stereo not drawn) | 101
S=c1nc[nH]c2c1sc1ncccc12 | 98
CC(C)C(=O)Nc1cccc(C(=O)Nc2ccccc2)c1 | 98
C=CCN1C(=O)C(CC(=O)Nc2ccc(Cl)cc2)NC1=S (stereo not drawn) | 99
CC1CC(=O)NN=C1c1ccc2c(c1)nnn2O (stereo not drawn) | 101
O=C1C=CC(=O)C(c2ccc(C(=O)O)cc2)=C1 | 52*
O=C(CSc1ccccc1)N/N=C/c1ccccc1O | 89
CCOc1ccc(C(=O)Nc2c(N)nc(SC)[nH]c2=O)cc1 | 97
CCC(=O)c1ccccc1OCCn1cnc2ccccc2c1=O | 95
SMILES | RVFV N-RNA FP
CC(=O)SC1CC(=O)N(c2ccc(C(F)(F)F)cc2)C1=O (stereo not drawn) | 96
CCSc1nnc(-c2ccccc2)n1-c1ccccc1 | 98
CCN(Cc1ccccc1)C(=O)c1ccccc1-c1nc(-c2cccc(C)c2)no1 | 93
CCCS(=O)(=O)c1nc2ccccc2n1Cc1cc(C)ccc1C | 92
Oc1ccc2nnc3c(Br)cnn3c2c1 | 41*
CN1CCN(C(CC(=O)Nc2ccc(Oc3ccccc3)cc2)C(=O)O)CC1 (stereo not drawn) | 95
O=C(Nc1ncn[nH]1)c1ccccc1CCc1ccccc1 | 98
CCn1c(SCC(=O)N(C2CCCCC2)C2CCCCC2)nnc1-c1cc2cccc(OC)c2o1 | 88
COc1cc(NC(C)CCCN)c2ncccc2c1 (stereo not drawn) | 95
CO[C@H]1O[C@H](COC(C)=O)[C@@H](OC(C)=O)[C@H](OC(C)=O)[C@H]1OC(C)=O | 96
O=C(CCCN1CCC(O)(c2ccc(Cl)cc2)CC1)c1ccc(F)cc1 | 101
O=C(CCC(=O)c1ccccc1)Nc1ccccc1F | 109
CON(S(=O)(=O)c1ccccc1)S(=O)(=O)c1ccccc1 | 100
CC1=C(C#N)C(NC(=O)c2ccncc2)(C(F)(F)F)C(=O)N1 (stereo not drawn) | 97
Cc1nn(Cc2cccc(C(=O)NN3CCCCC3)c2)c(C)c1Cl | 94

Source: PubChem
